In PubChem BioAssay (Tox21):
Inconclusive results are not listed. Calls of active or inactive are those of the source. Unless noted, calls follow the shape of the dose curve; as a rule, active = well fitted curve in the direction sought with a large enough effect in the repeat runs; inconclusive = weak or mixed curves; inactive = no such curve, though single readings can be large; an effect the other way counts as inactive or inconclusive.

Key:
[1] = qHTS assay to identify small molecule agonists of the estrogen receptor alpha (ER-alpha) signaling pathway in the presence of an antagonist - cell viability counter screen (AID 1259386);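 also: series mostly up to about 92 µM; cells exposed to compounds for 22 h at 37 °C before the viability read; nearly all actives have a fitted effect of over 30% in size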
Outline: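 Cells are starved of estrogens for 5 days in charcoal-stripped serum, seeded for 24hr and co-treated with ICI-182,780 (10.0nM final) and test compounds. After 22hr at 37C, viability is read as CellTiter-Fluor fluorescence.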

[2] = target: Progesterone receptor (Homo sapiens) (UniProt P06401); experiment: qHTS assay to identify small molecule agonists of the progesterone receptor (PR) signaling pathway (AID 1346784; calls by dose curve; also: nearly all actives have a fitted effect of over 30% in size)
Outline: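 Seed PR-UAS-bla HEK 293T cells (2% charcoal-stripped FBS), incubate 6 hr at 37C; add compounds in DMSO, 16 hr at 37C; add LiveBLAzer B/G substrate, 2 hr RT; read fluorescence intensity.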

[3] = target: Progesterone receptor (Homo sapiens) (UniProt P06401); experiment: qHTS assay to identify small molecule antagonists of the progesterone receptor (PR) signaling pathway (AID 1346795; active = well fitted inhibition curve with a large enough effect in the signal ratio in the repeat runs, not every such curve was filed as active; the % refers to the signal ratio)
Outline: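 Screening used a GripTite HEK293T line with PR-responsive UAS-beta-lactamase. Cells were challenged with compound in the presence of 1 nM R5020 final for 16 hr at 37C; B/G FRET substrate, 2 hr room temperature, fluorescence.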

[4] = qHTS assay to identify small molecule antagonists of the progesterone receptor (PR) signaling pathway - cell viability counter screen (AID 1346798); also: series mostly up to about 92 µM; nearly all actives have a fitted effect of over 50% in size
Outline: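 Measures cytotoxicity in parallel with the PR antagonist reporter read: HEK293T PR-UAS-bla cells get compound and R5020 for 16 hr, and remaining viable cells are quantified by CellTiter-Glo luminescence.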

[5] = qHTS assay to identify small molecule agonists of the progesterone receptor (PR) signaling pathway - cell viability counter screen (AID 1346799; calls by dose curve; also: nearly all actives have a fitted effect of over 45% in size)
Outline: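 Using the same plates as the PR reporter screen, HEK293T PR-UAS-bla cells received compounds for 16 hr at 37C and were then lysed with CellTiter-Glo; luminescence was read 30 min later at room temperature.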

[6] = qHTS assay to identify small molecule antagonists of the TGF-beta/Smad signaling pathway - cell viability counter screen (AID 1346824); also: nearly all actives have a fitted effect of over 50% in size
Outline: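 SBE-bla HEK 293T cells were plated overnight at 37 C, then given compounds in DMSO plus TGF-beta1 (added as 0.25 ng/mL solution) for 5 hr. After the bla read, CellTiter-Glo was added to the same wells and luminescence read after 30 min at room temperature.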

[7] = qHTS assay to identify small molecule agonists of the TGF-beta/Smad signaling pathway - cell viability counter screen (AID 1346829); also: top concentration of the series differs between compounds; nearly all actives have a fitted effect of over 45% in size
Outline: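 Compound-treated SBE-bla HEK 293T cells (5 hr, 37 C) were assessed for viability with CellTiter-Glo in parallel with the reporter read.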

[8] = qHTS assay to identify small molecule agonists of the TGF-beta/Smad signaling pathway (AID 1346859; active = well fitted activation curve with a large enough effect in the signal ratio in the repeat runs, not every such curve was filed as active; the % refers to the signal ratio; also: series mostly up to about 77 µM)
Outline: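 Beta-lactamase reporter activity downstream of Smad binding elements was measured in stably transfected HEK 293T cells; compounds were incubated for 5 hr, substrate for 2 hr at room temperature.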

[9] = target: Thyrotropin-releasing hormone receptor (Homo sapiens) (UniProt P34981); experiment: qHTS assay to identify small molecule antagonists of the thyrotropin-releasing hormone receptor (TRHR) signaling pathway (AID 1346877; active = well fitted inhibition curve with a large enough effect in the repeat runs, not every such curve was filed as active; also: series mostly up to about 51 µM)
Outline: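 Cells (TRHR-HEK293) are plated and kept 18 h at 37 °C/5% CO2. A calcium-sensitive dye is added for 2 h, compound follows for 5 min at room temperature, and TRH is then given at 1 nM final.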

[10] = Human pregnane X receptor (PXR) small molecule agonists, qHTS cell viability counter screen (AID 1346977); also: nearly all actives have a fitted effect of over 50% in size
Outline: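 After a 5hr pre-incubation, PXR-Luc HepG2 cells received compounds plus positive control in DMSO and were kept 24hr at 37C. Cell viability was quantified by fluorescence from CellTiter-Fluor added for the final hour.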

[11] = Caspase-3/7 induction in HepG2 cells by small molecules, qHTS assay (AID 1346978); also: nearly all actives have a fitted effect of over 15% in size
Outline: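 Wild-type HepG2 cells (2,000/well) were settled 5 h at 37 C, 5% CO2, then exposed to compounds in DMSO for 17 h. Caspase-3/7 activity was read by luminescence 30 min after adding Caspase-Glo 3/7 reagent at room temperature.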

[12] = Caspase-3/7 induction in CHO-K1 cells by small molecules, qHTS cell viability counter screen (AID 1346979); also: nearly all actives have a fitted effect of over 35% in size
Outline: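 Multiplexed with Caspase-Glo 3/7 in CHO-K1 cells, this counter screen added CellTiter-Fluor after 16hr of compound exposure and recorded fluorescence 1hr later.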

[13] = Caspase-3/7 induction in CHO-K1 cells by small molecules, qHTS assay (AID 1346980); also: nearly all actives have a fitted effect of over 15% in size
Outline: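 Wild-type cells were seeded at 1,500 per well and settled 5 hr at 37 C, 5% CO2, then exposed to DMSO-dissolved compounds for 17 hr. Caspase-Glo 3/7 reagent was added, and luminescence was read after 30min at room temperature.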

[14] = Caspase-3/7 induction in HepG2 cells by small molecules, qHTS cell viability counter screen (AID 1346981); also: series mostly up to about 92 µM; nearly all actives have a fitted effect of over 30% in size
Outline: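 Steps: seed 2,000 HepG2 cells per well; incubate 5 hr at 37 C; pin-add compounds in DMSO; incubate 16 hr; add CellTiter-Fluor; after 1 hr at 37 C and 5% CO2, read fluorescence.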

[15] = target: Cytochrome P450 2D6 (Homo sapiens) (UniProt P10635); experiment: Cytochrome P450 Family 2 Subfamily D Member 6 (CYP2D6) small molecule antagonists: luciferase reporter qHTS assay (AID 1671196); also: nearly all actives have a fitted effect of over 50% in size; also: potency is read from the fitted curve at half-maximal effect
Outline: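 P450-Glo format: CYP2D6 converts a proluciferin substrate to luciferin in an NADPH-driven reaction lasting 1 h at room temperature. Light output, proportional to CYP2D6 activity, reflects interference by test chemicals.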

[16] = target: Nuclear receptor subfamily 1 group I member 2 (Homo sapiens) (UniProt O75469); experiment: Human pregnane X receptor (PXR) small molecule agonists, qHTS assay (AID 1346982); also: nearly all actives have a fitted effect of over 35% in size
Outline: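 Agonist mode qHTS: PXR-Luc HepG2 cells plated 5 hr before DMSO-dissolved compounds were pinned in, cultured 24 hr at 37 C, 5% CO2; ONE-Glo luminescence readout.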

[17] = target: Thyrotropin-releasing hormone receptor (Homo sapiens) (UniProt P34981); experiment: qHTS assay to identify small molecule agonists of the thyrotropin-releasing hormone receptor (TRHR) signaling pathway (AID 1346891; calls by dose curve;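 also: HEK293 cells expressing TRHR with calcium dye readout; series mostly up to about 58 µM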)
Outline: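 Overnight-plated (18 h, 37 °C, 5% CO2) TRHR-Hek293 cells; 2 h calcium dye at 37 °C; compound in DMSO; 3-min kinetic fluorescence read.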

[18] = target: Nuclear receptor subfamily 1 group I member 2 (Rattus norvegicus) (UniProt Q9R1A7); experiment: Rat pregnane X receptor (rPXR) activation by small molecules, qHTS assay (AID 1346983); conditions: rPXR luciferase reporter cells, One-Glo luminescence, 24 h; max activation: active compounds read high; also: nearly all actives have a fitted effect of over 20% in size
Outline: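 Cell-based rPXR luciferase reporter assay, 2,000 cells per well, rested 5hr at 37 C before compound addition in DMSO, then 24 hr at 37 C. One-Glo reagent was added and luminescence read after 30 min at room temperature.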

[19] = target: Nuclear receptor subfamily 1 group I member 2 (Homo sapiens) (UniProt O75469); experiment: CYP3A4 induction through human pregnane X receptor (PXR) by small molecules, qHTS assay (AID 1346984); also: nearly all actives have a fitted effect of over 40% in size
Outline: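 Steps: seed DPX-2 cells, 5 hr at 37C; pin-transfer compounds; 24 hr at 37C; add Luciferin-IPA (3uM final), 3 hr at 37C; add One-Glo, 30 min RT; read luminescence.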

[20] = target: Nuclear receptor subfamily 1 group I member 2 (Homo sapiens) (UniProt O75469); experiment: Human pregnane X receptor (PXR) activation by small molecules, qHTS assay (AID 1346985); also: nearly all actives have a fitted effect of over 40% in size
Outline: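 DPX-2 cells (HepG2 co-transfected with a PXR response element and a CYP3A4-promoter luciferase construct) were seeded at 2,000 per well, rested 5 hr at 37C, then exposed to DMSO-dissolved compounds for 24 hr. Activation was read as luciferase luminescence.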
% is scaled to controls: 0 for no effect and ±100 for the full control effect.

Chain of Progesterone receptor (Homo sapiens) (P06401 whole entry, looked up): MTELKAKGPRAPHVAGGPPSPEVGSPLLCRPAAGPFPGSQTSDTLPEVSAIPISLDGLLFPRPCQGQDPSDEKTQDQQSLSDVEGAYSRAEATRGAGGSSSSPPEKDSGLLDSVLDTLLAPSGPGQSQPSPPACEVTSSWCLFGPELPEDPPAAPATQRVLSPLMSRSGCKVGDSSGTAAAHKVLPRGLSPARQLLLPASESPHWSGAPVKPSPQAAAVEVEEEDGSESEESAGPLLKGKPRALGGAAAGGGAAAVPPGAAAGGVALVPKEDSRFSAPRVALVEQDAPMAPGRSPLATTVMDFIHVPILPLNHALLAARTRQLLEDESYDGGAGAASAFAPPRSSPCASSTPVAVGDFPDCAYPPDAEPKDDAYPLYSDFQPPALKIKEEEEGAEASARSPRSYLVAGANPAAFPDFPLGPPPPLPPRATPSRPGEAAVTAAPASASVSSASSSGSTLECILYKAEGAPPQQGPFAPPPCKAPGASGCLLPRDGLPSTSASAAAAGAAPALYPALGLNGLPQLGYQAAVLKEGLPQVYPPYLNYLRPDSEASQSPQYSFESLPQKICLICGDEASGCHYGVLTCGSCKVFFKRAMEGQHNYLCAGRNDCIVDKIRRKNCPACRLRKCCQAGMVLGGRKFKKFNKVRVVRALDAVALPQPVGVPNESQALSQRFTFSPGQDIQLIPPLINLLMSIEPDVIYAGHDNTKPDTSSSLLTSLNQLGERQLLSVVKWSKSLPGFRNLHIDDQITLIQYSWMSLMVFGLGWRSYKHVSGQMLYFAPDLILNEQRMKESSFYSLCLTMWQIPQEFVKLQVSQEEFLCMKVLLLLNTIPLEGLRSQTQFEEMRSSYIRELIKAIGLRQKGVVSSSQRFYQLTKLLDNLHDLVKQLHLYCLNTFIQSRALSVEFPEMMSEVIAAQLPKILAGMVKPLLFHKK
Chain of Thyrotropin-releasing hormone receptor (Homo sapiens) (P34981 whole entry, looked up): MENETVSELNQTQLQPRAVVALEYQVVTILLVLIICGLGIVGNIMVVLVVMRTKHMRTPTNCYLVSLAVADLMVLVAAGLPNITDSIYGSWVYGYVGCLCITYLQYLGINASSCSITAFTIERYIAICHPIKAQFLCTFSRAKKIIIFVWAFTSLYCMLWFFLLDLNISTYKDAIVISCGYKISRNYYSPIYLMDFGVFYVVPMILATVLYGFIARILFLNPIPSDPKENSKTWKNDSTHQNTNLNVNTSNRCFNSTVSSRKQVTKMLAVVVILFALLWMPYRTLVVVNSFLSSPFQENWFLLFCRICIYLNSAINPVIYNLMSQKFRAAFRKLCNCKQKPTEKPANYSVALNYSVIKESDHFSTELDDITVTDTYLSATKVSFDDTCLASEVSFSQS
Chain of Nuclear receptor subfamily 1 group I member 2 (Homo sapiens) (O75469 whole entry, looked up): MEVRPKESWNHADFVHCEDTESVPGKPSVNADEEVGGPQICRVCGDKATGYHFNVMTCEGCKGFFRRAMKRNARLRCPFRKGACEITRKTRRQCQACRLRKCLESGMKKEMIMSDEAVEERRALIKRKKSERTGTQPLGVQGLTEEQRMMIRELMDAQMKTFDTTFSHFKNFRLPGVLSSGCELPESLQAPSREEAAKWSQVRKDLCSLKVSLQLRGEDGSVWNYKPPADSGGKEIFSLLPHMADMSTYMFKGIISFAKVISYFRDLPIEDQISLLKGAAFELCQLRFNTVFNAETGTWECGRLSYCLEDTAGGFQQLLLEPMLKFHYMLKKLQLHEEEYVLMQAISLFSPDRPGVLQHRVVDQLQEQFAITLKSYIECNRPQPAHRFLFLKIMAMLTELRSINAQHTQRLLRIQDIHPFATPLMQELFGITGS
Chain of Cytochrome P450 2D6 (Homo sapiens) (P10635 whole entry, looked up): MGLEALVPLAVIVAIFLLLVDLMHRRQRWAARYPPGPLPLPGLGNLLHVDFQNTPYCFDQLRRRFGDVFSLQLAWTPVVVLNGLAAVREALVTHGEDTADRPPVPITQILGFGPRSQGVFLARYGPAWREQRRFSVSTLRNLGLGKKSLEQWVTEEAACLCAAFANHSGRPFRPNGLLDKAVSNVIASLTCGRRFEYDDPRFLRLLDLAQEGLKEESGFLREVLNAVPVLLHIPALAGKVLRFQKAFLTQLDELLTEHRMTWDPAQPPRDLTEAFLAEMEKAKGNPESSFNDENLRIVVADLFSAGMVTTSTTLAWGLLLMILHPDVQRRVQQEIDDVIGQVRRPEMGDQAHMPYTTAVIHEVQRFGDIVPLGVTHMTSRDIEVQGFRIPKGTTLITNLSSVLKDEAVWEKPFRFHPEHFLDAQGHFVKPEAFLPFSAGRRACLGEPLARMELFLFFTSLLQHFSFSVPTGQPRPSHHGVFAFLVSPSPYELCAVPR
Chain of Nuclear receptor subfamily 1 group I member 2 (Rattus norvegicus) (Q9R1A7 whole entry, looked up): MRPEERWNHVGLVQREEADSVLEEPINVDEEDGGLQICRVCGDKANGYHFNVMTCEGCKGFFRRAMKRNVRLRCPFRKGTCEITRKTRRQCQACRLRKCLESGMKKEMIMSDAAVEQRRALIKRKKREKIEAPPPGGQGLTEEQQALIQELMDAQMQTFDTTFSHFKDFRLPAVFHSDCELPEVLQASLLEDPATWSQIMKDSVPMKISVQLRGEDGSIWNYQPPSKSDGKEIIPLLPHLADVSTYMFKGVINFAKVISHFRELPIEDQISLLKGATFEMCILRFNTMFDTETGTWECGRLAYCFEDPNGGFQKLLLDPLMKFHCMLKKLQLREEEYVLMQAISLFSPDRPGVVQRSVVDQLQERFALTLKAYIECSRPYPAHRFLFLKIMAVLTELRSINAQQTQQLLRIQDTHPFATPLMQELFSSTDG

CC(CCc1ccc2c(c1)OCO2)NN (configuration not stated)
active: Potency [15] 30.9 µM
inactive: Potency [1] | Potency [2] | Potency [3] | Potency [4] | Potency [5] | outcome [6] | outcome [7] | outcome [8] | outcome [9] | Potency [10] | Potency [11] | Potency [12] | outcome [13] | Potency [14]

CN1Cc2cc(C(=O)N3CCC(C4CCNCC4)CC3)ccc2N[C@@H](CC(=O)O)C1=O
inactive: Potency [1] | Potency [2] | Potency [3] | Potency [4] | Potency [5] | outcome [6] | outcome [7] | outcome [8] | outcome [9] | Potency [10] | Potency [11] | Potency [12] | Potency [14] | Potency [16] | Potency [15]

CCCCCCCCCOC(C)=O
inactive: Potency [1] | Potency [2] | Potency [3] | Potency [4] | Potency [5] | outcome [6] | outcome [7] | outcome [8] | Potency [10] | Potency [11] | Potency [12] | outcome [13] | Potency [14] | Potency [16] | Potency [15]

Cn1c(=O)c2c(ncn2CC(=O)O)n(C)c1=O
inactive: Potency [1] | Potency [2] | Potency [3] | Potency [4] | Potency [5] | outcome [6] | outcome [7] | outcome [8] | Potency [17] | Potency [10] | Potency [11] | Potency [12] | Potency [16] | Potency [15]

c1cnc2c(n1)CCCC2
inactive: Potency [1] | Potency [2] | Potency [3] | Potency [4] | Potency [5] | outcome [6] | outcome [7] | outcome [8] | outcome [9] | Potency [17] | Potency [10] | Potency [12] | outcome [13] | Potency [14] | Potency [16] | Potency [15]

COC(=O)c1cc(Cl)ccc1NS(=O)(=O)C(F)(F)F
inactive: Potency [1] | Potency [2] | Potency [3] | Potency [4] | Potency [5] | outcome [6] | outcome [7] | outcome [8] | Potency [17] | Potency [10] | Potency [11] | Potency [12] | outcome [13] | Potency [14] | Potency [16] | Potency [15]

CCCOC(=O)c1ccc(N)cc1
inactive: Potency [1] | Potency [2] | Potency [3] | Potency [4] | Potency [5] | outcome [6] | outcome [7] | outcome [8] | Potency [10] | Potency [11] | Potency [12] | outcome [13] | Potency [14] | Potency [16] | max activation [18] 14.2% | Potency [19] | Potency [20]

CCN(Cc1cccc(S(=O)(=O)O)c1)c1ccc(C(=C2C=CC(=[N+](CC)Cc3cccc(S(=O)(=O)[O-])c3)C=C2)c2ccccc2)cc1
inactive: Potency [1] | Potency [2] | Potency [3] | Potency [4] | Potency [5] | outcome [6] | outcome [7] | outcome [8] | outcome [9] | Potency [17] | Potency [10] | Potency [11] | outcome [13] | Potency [16]
